Records with an inconclusive call do not appear. The source made the active and inactive calls. Calls follow the shape of the dose curve; as a rule, active = well fitted cell-killing curve with a large enough effect in the repeat runs; inconclusive = weak or mixed curves, or effect the other way; inactive = flat fitted curve, though single readings scatter.
% is scaled to controls: 0 for no effect and ±100 for the full control effect; potency is read from the fitted curve at half-maximal effect.

The assay is described as follows: qHTS assay to identify small molecule antagonists of the retinoid acid receptor (RAR) signaling pathway - cell viability counter screen (AID 1159551). Also: nearly all actives have a fitted effect of over 35% in size. The settings on record: C3RL4 cells viability, ATP luminescence (CellTiter-Glo), 6 h; series mostly up to 92.4 µM; activity change, negative = cytotoxicity: at the top concentration. The text has this: U.S. Tox21 Program National Center for Advancing Translational Sciences [NCATS] NIH Chemical Genomics Center [NCGC] U.S. Environmental Protection Agency [EPA] National Institutes of Environmental Health Sciences [NIEHS] National Toxicology Program [NTP] U.S. Food and Drug Administration [FDA] Tox21 Assay Overview: All-trans Retinoic acid (atRA) is the potent natural metabolite of retinol and plays an important role in normal embryonic development and maintenance of cellular phenotype in adult animals. atRA is the activating ligand for the retinoic acid receptors (RARs) which form heterodimers with retinoid X receptors (RXRs) on the retinoic acid response element (RARE). Through activation of the RAR/RXRs nuclear receptors, atRA regulates the transcription of a large number of protein-coding genes and regulatory RNAs. Intracellular levels of atRA are controlled by the retinol signaling pathway (RSP) that regulates the biosynthesis and catabolism of atRA to maintain physiological levels. Chemicals that interfere with the RSP can cause abnormal intracellular levels of atRA and therefore are potential developmental toxicants. To assess compounds for the potential adverse effect on embryonic development through interfering with retinol signaling, a cell-based RARE luciferase reporter gene assay was used. C3RL4 cell line (OARSA/CFSAN/FDA, Laurel, MD) was used to screen Tox21 10K compound library for identifying inhibitors of the RSP. Also cytotoxicity was assessed by determining the viability of cells based on the quantitation of ATP.
Tox21 Assay Protocol Summary: C3RL4 cells were seeded at 1,000/well in 4 uL of assay medium into white solid 1,536-well tissue culture plates (Greiner Bio-One North America Inc. Monroe, NC) using a Multidrop Combi (Thermo Scientific, Waltham, MA) dispenser. After incubation at 37 C and 5% CO2 for an overnight, 23 nL of compounds dissolved in DMSO, positive control or DMSO only were transferred by a Pintool station (Kalypsys, San Diego, CA). One ul of 1 uM (final concentration) of Retinol was added right after the compound addition by using a Flying Reagent Dispenser (FRD) (Aurora Discovery, San Diego, CA). After 6 hr incubation at 37 C and 5% CO2, 5 uL of CellTiter-Glo reagent (Promega Corporation, Madison, WI) was added to each assay plate using an FRD. Luminescence was quantified on a ViewLux plate reader (PerkinElmer, Waltham, MA) after 30 min incubation at room temperature.
Background: In qHTS, concentration-response curves come from the screen itself.
Regarding `O=C(OCCOCCO)c1ccccc1Nc1cccc(C(F)(F)F)c1`, the “activity change, negative = cytotoxicity” value is -1.8% [at 42.5 µM] (inactive).

As for `CCOC(=O)c1ccccc1OC`, the “activity change, negative = cytotoxicity” value was 3.56% (inactive).

Regarding `CCCCCCCCSCCO`, the “activity change, negative = cytotoxicity” value is 1.59% (inactive).

For the compound `CC(C)CCCCCCOC(=O)CCCCC(=O)OCCCCCCC(C)C`, the “activity change, negative = cytotoxicity” value was 5.31% (inactive).

As for `C[N+](C)(C)CCOC(N)=O`, the “activity change, negative = cytotoxicity” value was 4.04% [at 42.5 µM] (inactive).

Regarding `CC(C)C(OC(=O)c1ccccc1)C(C)(C)COC(=O)c1ccccc1` (stereo not given), the “activity change, negative = cytotoxicity” value was -0.366% (inactive).

`CC(=O)N(c1onc(C)c1C)S(=O)(=O)c1ccc(N)cc1`: the “activity change, negative = cytotoxicity” value is 3.08% [at 42.5 µM] (inactive).

As for `Cc1ccnc2ccccc12`, the “activity change, negative = cytotoxicity” value is 0.201% (inactive).

Consider `CC(=O)[C@H]1CC[C@H]2[C@@H]3C=CC4=CC(=O)CC[C@@]4(C)[C@@H]3CC[C@]12C`, for which the “activity change, negative = cytotoxicity” value is -0.21% [at 42.5 µM] (inactive).

Consider `c1ccc(COCc2ccccc2)cc1`, for which the “activity change, negative = cytotoxicity” value is -0.799% (inactive).

On to `CCCCCCOC(=O)CCCCCCCC(=O)OCCCCCC`, for which the “activity change, negative = cytotoxicity” value is 1.29% (inactive).

`O=C(O)c1c(O)c(-c2ccccc2)nc2ccccc12`: the “activity change, negative = cytotoxicity” value is -0.759% [at 42.5 µM] (inactive).

`CC(Cl)C(Cl)Cl` (stereo not given): the “activity change, negative = cytotoxicity” value was 4.79% (inactive).

Regarding `CN1CCN(c2c(F)cc3c(=O)c(C(=O)O)cn4c3c2OCN4C)CC1`, the activity change, negative = cytotoxicity was -0.366% [at 19 µM] (inactive).

As to `NC(=O)Nc1ccc(Cl)cc1`, the “activity change, negative = cytotoxicity” value is 3.68% (inactive).

On to `C[C@]12CCC(=O)C=C1C=C[C@@H]1[C@@H]2CC[C@@]2(C)[C@H]1CC[C@@]21CCC(=O)O1`, for which the “activity change, negative = cytotoxicity” value was 1.12% [at 42.5 µM] (inactive).

As to `CCn1nc(C)c2c1C(=O)NCC(c1ccc(O)cc1)=N2`, the “activity change, negative = cytotoxicity” value was 3.12% (inactive).

Consider `CC(=O)Oc1ccc(C(=C2CCCCC2)c2ccc(OC(C)=O)cc2)cc1`, for which the “activity change, negative = cytotoxicity” value was 2.54% [at 42.5 µM] (inactive).

As for `COc1cc2[nH]c(=O)[nH]c(=O)c2cc1OC`, the “activity change, negative = cytotoxicity” value was 6.57% [at 42.5 µM] (inactive).

Turning to `Oc1cc(O)c(Cl)cc1Cl`, the “activity change, negative = cytotoxicity” value is 3.91% (inactive).

Turning to `O=Cc1c(Cl)cccc1Cl`, the “activity change, negative = cytotoxicity” value is 0.357% (inactive).

`CCCCCCCCCCCCCCCCBr`: the activity change, negative = cytotoxicity was 5.27% [at 19 µM] (inactive).

Turning to `CCN(CC)CCNC(=O)c1ccc(NC(C)=O)cc1`, the “activity change, negative = cytotoxicity” value was -0.608% [at 42.5 µM] (inactive).

`O=C(O)c1ccc(CO)o1`: the “activity change, negative = cytotoxicity” value is -1.07% (inactive).

As for `CCOC(=O)/C=C/C(=O)O`, the “activity change, negative = cytotoxicity” value is -1.53% (inactive).

Consider `N#C/C(=C1/SC[C@@H](c2ccc(Cl)cc2Cl)S1)n1ccnc1`, for which the “activity change, negative = cytotoxicity” value was 2.77% [at 42.5 µM] (inactive).

As for `Fc1ccccc1[C@@H](F)COC1CCC(Nc2ncnc3[nH]ncc23)CC1` (stereo not given in full), the “activity change, negative = cytotoxicity” value was -2.14% (inactive).

Consider `CCn1cc(C(=O)O)c(=O)c2cc(F)c(N3CCNCC3)nc21`, for which the “activity change, negative = cytotoxicity” value was 0.295% [at 42.5 µM] (inactive).

On to `O=S(=O)(c1ccccc1)c1ccc(Cl)cc1`, for which the “activity change, negative = cytotoxicity” value was -1.11% (inactive).

On to `CC1(C)C2=CCCC(C)(C)[C@]23CC[C@H]1C3`, for which the “activity change, negative = cytotoxicity” value was -0.433% (inactive).

As to `Fc1c(F)c(F)c(Br)c(F)c1F`, the “activity change, negative = cytotoxicity” value is 2.93% (inactive).

As to `CC(=O)Oc1ccc2c(c1)CC[C@@H]1[C@@H]2CC[C@]2(C)[C@@H](O)CC[C@@H]12`, the “activity change, negative = cytotoxicity” value was 0.989% [at 42.5 µM] (inactive).

As to `CCCCCCCC/C=C\CCCCCCCC(=O)OC(CO)CO`, the “activity change, negative = cytotoxicity” value was -1.91% (inactive).

As for `NCC1CCCC(CN)C1` (stereo not given), the “activity change, negative = cytotoxicity” value is -0.459% (inactive).

`COc1ccccc1N=Nc1c(S(=O)(=O)O)cc2cc(S(=O)(=O)O)cc(NC(C)=O)c2c1O`: the Potency is 22.9 µM (active).

`CCCCCCCCCCCCCCC[C@H](O)[C@@H](N)CO`: the “activity change, negative = cytotoxicity” value is 0.751% [at 42.5 µM] (inactive).

Take `O=C(CCCCCCCCC#CI)Oc1ccccc1`: the “activity change, negative = cytotoxicity” value was 0.346% [at 42.5 µM] (inactive).

Turning to `Cc1cc(OI)c(C(C)C)cc1-c1cc(C(C)C)c(OI)cc1C`, the “activity change, negative = cytotoxicity” value is 0.0919% [at 42.5 µM] (inactive).

As to `CCOC(=O)C(C)Oc1ccc(Oc2nc3ccc(Cl)cc3o2)cc1` (stereo not given), the “activity change, negative = cytotoxicity” value is -0.122% (inactive).

Take `CCC(=O)Oc1ccc(/C(CC)=C(\CC)c2ccc(OC(=O)CC)cc2)cc1`: the “activity change, negative = cytotoxicity” value was 1.13% (inactive).

The values are drawn from PubChem BioAssay (Tox21).
